# Pf Dd2 inh: Plasmodium falciparum Dd2 growth inhibition; P. falciparum Dd2 growth, SYBR Green, 72 h; Potency, µM (highest dose often 28.9 µM), hits mostly inhibitors; 120,000 compounds, 4.3% hits; active means well fitted inhibition curve with a large enough effect; further: nearly all actives have a fitted effect of over 65% in size
#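 Infected erythrocytes (Dd2, 0.3% parasitemia, 2.5% hematocrit final) are added to compound in RPMI-1640/Albumax II medium, grown 72 h at 37C in low oxygen, then lysed with saponin/Triton-X containing SYBR Green and read by fluorescence.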
# Hits are given with their value; - = inactive; [ ] = remark or other dose. The full list was thinned out, with hits kept by preference.
SMILES,Pf Dd2 inh
O=C(NC1CC1)c1cc(-c2ccccc2C(F)(F)F)nc2onc(C3CCCN3)c12 (centres undefined),-
CNC(=O)[C@@H]1C[C@H](N)CN1S(=O)(=O)c1cccc(OC)c1,-
CCN(CC)C(=O)C(NC(=O)c1ccc(C)cc1)C1CCN(C(=O)c2cccc(OC)c2)CC1 (centres undefined),4.5µM
O=C(c1ccc(C(F)(F)F)cc1)N1CCn2c(nnc2-c2cccnc2)C1,-
CCC(C)NC(=O)C1COC2(CCC(C)CC2)N1C(=O)c1cccc(C)c1 (centres undefined),-
Clc1ccccc1CNC1(Cc2cc(-c3ccccc3)on2)COC1,-
O=C(N[C@@H]1CCOC[C@H]1OCCO)c1ccc(CN2CCCCCC2)cc1,-
Cc1cccc(NC(=O)Cn2c(=O)n(CC3CCC(C(=O)NCCc4ccccc4)CC3)c(=O)c3ccccc32)c1 (centres undefined),11µM
CC1=C[C@@H](CNS(=O)(=O)c2cccc(C#N)c2)[C@H](C(C)C)C[C@H]1CC(=O)Nc1ccccn1,-
Cc1ccc(C(=O)Nc2c(C)nc3ccccn3c2=O)cc1,-
CC(=O)N1CC2(CCCN2CC2CC2)Cc2ccccc21 (centres undefined),10µM
Cc1ccc(CN(C(=O)c2ccco2)c2ccc(CC(=O)N3CCCC3)cc2)cc1,-
O=C(Cc1ccc(OC(F)(F)F)cc1)NCc1nnc2ccc(-c3ccc(F)cc3)nn12,-
COc1ccc(NC(C)(C)C(=O)N2CCC3(CCN(C)CC3)C2)cc1,-
CCC(=O)N1CCC2(CC1)CC(N(CC)CC)CCO2 (centres undefined),-
Cc1ccccc1-c1nn(-c2ccc(F)cc2F)cc1CN1CCC[C@@H]1C(N)=O,-
Cn1cccc1C(=O)N[C@@H]1CN(c2ncccn2)C[C@H]1CO,-
O=C(NC1CC1)c1ccc(CC2CCN(C(=O)c3ccc4ccccc4n3)CC2)cc1,2µM
CCn1cc(S(=O)(=O)N2CCCC(c3nc(-c4cnccn4)no3)CCNC(=O)CC2)cn1 (centres undefined),-
COCC(=O)NC1CCC12CCN(C(=O)CC1CCCCC1)CC2 (centres undefined),-
COc1ccc(NC(=O)N2CC(c3noc(-c4ccccc4)n3)C2)c(C)c1,-
CCN1CCC(N2CCOC3(COCCN(C(=O)c4ccccc4C)C3)C2)CC1 (centres undefined),-
Cc1ccc(C(=O)N2C[C@@H](CO)[C@H](c3ccncc3)C2)nc1,-
O=C(Nc1ccc(C(F)(F)F)cc1)C(Cc1ccccc1)n1cccc1 (centres undefined),14.1µM
CCC(=O)NCCc1sc2nc(-c3ccc(OC)cc3)nn2c1C,-
SMILES,Pf Dd2 inh
CCCN1CCC(N2CCC(C(=O)Nc3cccc(-c4cccc(F)c4)c3)CC2)CC1,2.2µM
CC1=C[C@@H](CN2CCN(c3ccccn3)CC2)[C@H](C(C)C)C[C@H]1Cc1nnc(-c2ccc([N+](=O)[O-])cc2)o1,3.5µM
Cc1ncsc1CN1C[C@@H](NC(=O)c2cccnc2)C[C@H]1CO,-
Cc1cc(OCCN2CCOCC2)c(C)c2c1CC[C@@H]([C@H](C)C(=O)N1CCOCC1)C2,-
CC(C)C1=NS(=O)(=O)c2cc(NC(=O)c3ccco3)ccc2N1c1ccccc1,-
O=C(Cc1ccccc1Cl)N1CCC(Cc2nc(-c3ccc(F)cc3)no2)CC1,-
Cc1ccc(-c2nc3cccc(C)n3c2Nc2ccc3c(c2)OCO3)o1,-
COc1ccc(CCCN2C(=O)O[C@@H]3CN(c4cc(OC)ncn4)C[C@@H]32)cc1,-
CN1CCN(c2nc3c(c(=O)[nH]2)CCN(Cc2cccn2C)CC3)CC1,-[5.79 µM]
Cc1noc(C)c1CC(=O)N1CCC2(CC1)N(CC1CC1)C(=O)CS2=O (centres undefined),-
CCc1cc(N2CCC3(CCCN(C)C3=O)C2)nc(N2CCCC2)n1 (centres undefined),-
COc1ccc(C(=O)Nc2ccc([C@H]3OCC(=O)N[C@@H]3CO)cc2)cc1,-
COc1ccc(S(=O)(=O)NCC2Cn3cccc3C(=O)N2C)cc1 (centres undefined),-
COc1cc(OC)c(NC(=O)COc2ccccc2-c2nnc(-c3ccccc3)o2)cc1Cl,-
CC(C)c1nc2c(c(-c3ccc(O)cc3)n1)CN(Cc1ccccn1)CC2,-
Cc1ccc(C2Cn3nnc(C(=O)N4CCC(C(=O)NC5CCC(C)CC5)CC4)c3CO2)cc1 (centres undefined),-
Cc1ccc(Cn2c(=O)n(CC3CCC(C(=O)N4CCC(C)CC4)CC3)c(=O)c3sccc32)cc1 (centres undefined),-
Cc1cccc(N2C(=O)CSC23C(=O)N(Cc2cccc(C(F)(F)F)c2)c2ccccc23)c1 (centres undefined),10µM
Cc1nccc(N2CCC3(CC2)CN(CCCN2CCC(N(C)C)C2)C(=O)O3)n1 (centres undefined),-
O=C(c1ccc2c(c1)OCO2)N1C[C@@H]2C[C@H](C1)c1ccc(-c3cccc(C(F)(F)F)c3)c(=O)n1C2,-
COc1cccc(Cn2c(=O)n(CC3CCC(C(=O)NC(C)C)CC3)c(=O)c3sccc32)c1 (centres undefined),-
Cc1ccc(NC(=O)C2CCCN(c3nnc(C)c4c(C)n(-c5ccccc5)nc34)C2)cc1Cl (centres undefined),-
O=C(OCc1ccccc1)N1CCC2(CC1)C(=NC1CCCC1)NC(=O)N2c1cc(F)cc(F)c1,-
Cc1noc(C)c1-c1cc2c(c(-c3cccnc3)c1)C(=O)N(C)C2,-
CN(C)CCN(C)C[C@@H]1CN(C(=O)c2ccc(=O)n(C)c2)C[C@@H]1CO,-
SMILES,Pf Dd2 inh
CCN1CCN(CCCNC(=O)c2cc3c(=O)n(C)c4ccccc4c3s2)CC1,3.2µM
CCOC(=O)c1cnc2ccc(C)cc2c1Nc1ccc(N(CC)CC)cc1,4.47µM
c1cc(OC2CCCCC2)ncc1-c1noc([C@@H]2CCCN2C2CCOCC2)n1,11µM
O=C(CN1CCCC1=O)NC1CCN(Cc2ccccc2)CC1,-
O=C1C(N2CCN(S(=O)(=O)c3ccccc3Cl)CC2)CCN1CCc1ccccc1 (centres undefined),-
COc1cc2c(cc1OC)C(CNC(=O)c1cccs1)N(C(=O)Nc1ccccc1F)CC2 (centres undefined),-
Cc1cc(C)c(S(=O)(=O)c2nnn3c2nc(NC2CCCC2)c2ccccc23)c(C)c1,11.2µM
COc1ccc(C(=O)Nc2ncc(-c3ccc(OC)nc3)c3c2OCC3)cc1,-
CCOC(=O)C1CCN(C(=O)c2cc(Cn3nc(C)cc3C)[nH]n2)CC1,-
COc1ccc(CN2Cc3[nH]nc(-c4ccccc4Cl)c3CC2=O)cc1,-
CCn1c(=O)c2cc(C(=O)NCCCN3CCC(C)CC3)sc2c2ccccc21,-
COc1ccc(C(=O)N2CCC3(CC2)NCCc2c3[nH]c3ccc(OC)cc23)c(OC)c1,-
Cc1cc2ncc(C(=O)NC(C)c3ccc(F)cc3)cn2n1 (centres undefined),-
COc1ccc(CC(=O)N[C@H]2[C@H](O)[C@H](O)C[C@@H]2c2ccc(C(F)(F)F)cc2)cc1,-
CCOC(=O)C1CCCN(C(=O)Cn2ncc3c4ccccc4n(C)c3c2=O)C1 (centres undefined),-
Cc1ccc(-c2nc(C(=O)NCc3ccccc3F)no2)cc1,-

# High-throughput results deposited in PubChem by National Center for Advancing Translational Sciences (NCATS).
